TDP1 cell CPT – qHTS for Inhibitors of human tyrosyl-DNA phosphodiesterase 1 (TDP1): qHTS in cells in presence of CPT; chicken DT40 Tdp1-/-;hTDP1 cells + 20 nM CPT, ATP luminescence, 48 h; Potency, µM (series often up to 46.2 µM), for inactives: at the highest dose activity change, negative = growth inhibition, most hits filed as inhibitors; 420,000 compounds, 12% hits; AID 686979, 2013; also: potency is read from the fitted curve at half-maximal effect; nearly all actives have a fitted effect of over 55% in size
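Chicken DT40 Tdp1-/- cells stably complemented with human TDP1 were seeded at 400 cells/well in medium containing 20 nM camptothecin, exposed to pin-transferred compounds, and grown at 37 °C for at least 48 hr. Viability was read as ATP luminescence.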
DT40 TDP1 no CPT – qHTS for Inhibitors of human tyrosyl-DNA phosphodiesterase 1 (TDP1): qHTS in cells in absence of CPT | DT40 Tdp1-/- hTDP1 cells, no CPT, ATP luminescence, 48 h | Potency, µM (top dose mostly 46.2 µM), for inactives: at the highest dose activity change, negative = growth inhibition, hits mostly inhibitors | 420,000 compounds, 15% hits; also: potency is read from the fitted curve at half-maximal effect; nearly all actives have a fitted effect of over 55% in size
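Growth of hTDP1-complemented DT40 Tdp1-knockout cells is measured by ATP luminescence after at least 48 hr compound exposure at 37 °C, with DMSO substituting for the 20 nM CPT used in the parallel screen.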
IL1B secr inh – qHTS for Inhibitors of Inflammasome Signaling: IL-1-beta AlphaLISA Primary Screen. THP-1 LPS/ATP IL-1B secretion, AlphaLISA, 16 h; hits give low values. activity change, % at 57.5 µM. 360,000 compounds, 4.7% hits. AID 743279, 2014; in the data active = activity change below about -50%; inconclusive = mostly about -30% to -49%
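THP-1 cells pretreated 1 hr with compounds (up to 57.5 uM final), then stimulated with LPS (250 ng/mL final) plus ATP (1.25 mM final); secreted IL-1B measured by AlphaLISA after 16 hr, decreased signal indicating inhibition.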
12-LOX inh – Primary qHTS assay for inhibitors of human arachidonate 12S-lipoxygenase (ALOX12): Round 2 | Polyunsaturated fatty acid lipoxygenase ALOX12 (Homo sapiens), P18054 | purified 12hLO, xylenol orange hydroperoxide absorbance | Potency, µM (titrated, usually from 108 µM), without a hit: top-dose activity change, negative = inhibition, most hits filed as inhibitors | 580,000 compounds, 1.1% hits; also: potency is read from the fitted curve at half-maximal effect
Target sequence (P18054 whole entry, looked up): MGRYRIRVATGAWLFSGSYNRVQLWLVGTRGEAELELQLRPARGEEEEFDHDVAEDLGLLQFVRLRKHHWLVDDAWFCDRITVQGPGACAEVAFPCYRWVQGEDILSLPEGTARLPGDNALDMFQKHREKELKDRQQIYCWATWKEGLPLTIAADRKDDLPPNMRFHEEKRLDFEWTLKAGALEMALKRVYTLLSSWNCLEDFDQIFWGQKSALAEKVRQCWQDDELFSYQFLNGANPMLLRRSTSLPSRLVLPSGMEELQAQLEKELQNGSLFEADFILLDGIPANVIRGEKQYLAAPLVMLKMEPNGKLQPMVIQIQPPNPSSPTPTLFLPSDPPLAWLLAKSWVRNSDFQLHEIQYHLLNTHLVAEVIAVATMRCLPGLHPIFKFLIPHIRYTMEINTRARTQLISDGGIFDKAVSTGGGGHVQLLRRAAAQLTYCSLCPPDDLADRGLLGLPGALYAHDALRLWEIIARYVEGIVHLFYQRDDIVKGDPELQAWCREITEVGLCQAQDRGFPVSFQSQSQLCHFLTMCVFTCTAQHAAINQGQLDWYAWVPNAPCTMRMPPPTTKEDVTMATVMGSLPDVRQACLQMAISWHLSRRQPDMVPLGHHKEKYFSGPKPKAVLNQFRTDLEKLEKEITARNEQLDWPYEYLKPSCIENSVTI
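Purified human 12hLO (150 nM final) in 25 mM Hepes, 0.01% Triton X-100, pH 7.0 was preincubated 15 min at room temperature with compound. Then 40 uM arachidonic acid was added, 30 min. Hydroperoxide was read by Fe-XO absorbance ratio 573/405 nm.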
HT1080NT lethal – qHTS for induction of synthetic lethality in tumor cells producing 2HG: qHTS for the HT-1080-NT fibrosarcoma cell line | HT-1080-NT fibrosarcoma viability, CellTiter-Glo ATP luminescence, 48 h | 360,000 compounds, 1.6% hits | AID 686970, 2013 | Potency, µM (doses to about 46.1 µM), without a hit: at the highest dose activity, negative = less viability, actives largely listed as cytotoxic;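 also: NT is the 2HG producing partner of a matched IDH1 knockdown line; potency is read from the fitted curve at half-maximal effect; 0% = DMSO-treated cells and -100% = media-only wells without cells; nearly all actives have a fitted effect of over 55% in size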
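Compounds were tested in concentration-response format on HT-1080-NT cells for 48 hours at 37 degrees C. Cell viability came from CellTiter-Glo luminescence; curves were classified by r2, response magnitude and activity.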
HT1080 IDH1KD tx – qHTS for induction of synthetic lethality in tumor cells producing 2HG: qHTS for the HT-1080-IDH1KD cell line | 360,000 compounds, 2% hits | HT-1080 IDH1 knockdown viability, ATP luminescence, 48 h | Potency, µM (series often up to 46.1 µM), without a hit: at the highest dose activity, negative = toxicity, most hits filed as cytotoxic | AID 686971, 2013;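 also: potency is read from the fitted curve at half-maximal effect; 0% = DMSO wells and -100% = cell-free medium wells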
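IDH1KD HT-1080 cells, 750/well, RPMI + 5% FBS; compound pinned after 2 h settling; 48 h, 37 °C; CellTiter-Glo luminescence; % activity normalised to DMSO and no-cell wells; curves fitted, classed by r2 and efficacy.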
Starred values were filed as active, the others as inactive; u = inconclusive; x = no result given; [ ] = another dose, or the depositor's remark. This is one part of a sample in which hits are shown more often than they occur. Unless noted, calls follow the shape of the dose curve; as a rule, active = well fitted curve in the direction sought with a large enough effect; inconclusive = small, poorly fitted or top-dose-only effect, or another doubt; inactive = no such curve, though single readings can be large; an effect the other way counts as inactive or inconclusive. Unless noted, % is scaled to controls: 0 for no effect and ±100 for the full control effect.

SMILES | TDP1 cell CPT | DT40 TDP1 no CPT | IL1B secr inh | 12-LOX inh | HT1080NT lethal | HT1080 IDH1KD tx
Cc1cccc2sc(=S)[nH]c12 | u | u | 22 | 32µM* | -15% | -18%
CSc1cccc(N2CC(C(=O)Nc3cccc(S(=O)(=O)N4CCCC4)c3)CC2=O)c1 (stereo not drawn) | 21µM* | 15µM* | 6 | 28µM* | 0% | -9%
Cc1oc(C23CC4CC(CC(C4)C2)C3)cc1C(=O)NC1CCOC1=O (stereo not drawn) | x | x | x | 0% | x | x
COc1cc(C#N)ccc1OC(=O)C1CCN(C(=O)c2ccc(F)cc2)CC1 | -9% | -9% | 14 | u | -11% | 1%
COc1ccc(-c2nc(SC(C)C(=O)NC(=O)NC3CCCCC3)n[nH]2)cc1 (stereo not drawn) | x | x | x | 6% | x | x
CC(C)(C)c1ccc(C(=O)N/N=C/C=C/c2ccccc2)cc1 | x | x | x | 57% | x | x
CC1CCN(S(=O)(=O)c2ccc(C(=O)OC(C)C(=O)N(C)C3CCCCC3)cc2)CC1 (stereo not drawn) | u | 26µM* | 29 | -27% | -1% | 4%
Cc1cc(C)n(CC(=O)N[C@@H]2CN(c3ncccn3)C[C@H]2CN(C)C)n1 | x | x | x | 56% | x | x
Cc1cc(NC(=O)CSc2nccn2-c2cccc(Cl)c2)no1 | -7% | -29% | 6 | 19% | 0% | 11%
O=C(Cn1c(=O)c2cccn2c2ccc(F)cc21)N1CCN(c2ccccc2)CC1 | -12% | -15% | x | -9% | x | x
Cc1ccc(CNC(=O)c2ccc3c(=O)n4c(-c5ccc(C)cc5)csc4nc3c2)cc1 | 7.3µM* | 9.2µM* | 18 | -20% | 1% | 2%
Cn1ccc2c(-c3cccnc3)cc3c(c21)C1CCC3C1 (stereo not drawn) | u | u | 1 | 2% | -1% | -2%
O=C(NCCc1ccccc1)C1CCN(C(=O)N2CCOc3ccccc32)CC1 | -21% | u | 19 | -3% | 9% | 3%
Cc1c(-c2ccc(Cl)cc2)oc(=O)c2c(N)n(-c3ccccc3)nc12 | u | 7.3µM* | 0 | 0% | 0% | -17%
CC1=C(C(N)=O)C(c2ccccc2F)n2nc(-c3ccc(Cl)cc3)nc2N1 (stereo not drawn) | -15% | -16% | x | u | x | x
COc1ccc(NC2CCCN(Cc3cccc4cnccc34)C2)cc1OC (stereo not drawn) | u | 21µM* | 13 | -17% | -6% | -2%
CCOC(=O)c1cnn(-c2ccc(OC)cc2)c1C1CCN(C(=O)OC(C)(C)C)CC1 | u | 26µM* | x | 14µM* | x | x
CCC(C(=O)N(C)Cc1ccccc1)n1nc(C)c2sc3ccccc3c2c1=O (stereo not drawn) | u | 16µM* | x | -16% | x | x
Cc1ccc(C(=O)Nc2nc3ccc(S(=O)(=O)N4CCCC4)cc3s2)cc1 | -2% | -12% | x | -14% | x | x
Cc1ccccc1CCN(C(=O)c1csnn1)C(C(=O)NC1CCCC1)c1ccco1 (stereo not drawn) | 23µM* | u | -11 | -4% | -29% | 0%
O=C(/C=C/c1ccccc1)Nc1cccc(C(=O)NC2CC2)c1 | -3% | -29% | -64* | -2% | 13% | 17%
O=C(CCC[C@H]1NC[C@@H]2C[C@H]1CN(Cc1ccccc1)C2)NCCc1ccncc1 | x | x | x | 14% | x | x
COc1ccc(C(c2nnnn2C(C)(C)C)N2CCN(c3nc4ccccc4s3)CC2)cc1OC (stereo not drawn) | u | 2% | 0 | -6% | 11% | 0%

Assay outcomes: PubChem, National Center for Advancing Translational Sciences (NCATS)
